Screens: PubChem BioAssay, The Scripps Research Institute Molecular Screening Center
Shown are actives, neighbours in structure and some others; about 4.1% of the full set was active somewhere.
UHRF1 binding = human UHRF1 methylated DNA binding inhibitors; UHRF1 binding to methylated oligo, TR-FRET; inhibition, % at 4.4 µM; Q96T88; AID 687016; actives 0.75% (n = 370,000); in the data active means inhibition above about 21%;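 further: UHRF1 SRA domain binding a hemimethylated CpG hairpin DNA probe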
PRMT1 FP inh = PRMT1 (human) inhibition, primary screen; Q99873; recombinant PRMT1, activity-based probe fluorescence polarization; inhibition, % at 2.79 µM; actives 1.3% (n = 370,000); AID 652257;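 active means inhibition above about 21% made by adding two undisclosed values, limit read from the data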
LEDGF integ inh = blocks HIV-1 LEDGF/p75-dependent DNA integration | TR-FRET IN-LEDGF/p75 DNA integration, Eu/Cy5 | inhibition, % at 3.7 µM | actives 0.64% (n = 370,000);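 active means inhibition above the screen-wide mean plus 3 SD, cut at about 13% in these data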;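 further: signal is the Cy5 over europium emission ratio at 671 and 618 nm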
MBD2 inh = blocks human MBD2 binding to methylated DNA | Q9UBB5 | actives 0.31% (n = 370,000) | AID 686964 | TR-FRET, MBD2 binding to methylated oligonucleotide | inhibition, % at 4.4 µM; in the data active means inhibition above about 13%
Target sequence (Q9UBB5 whole entry, looked up): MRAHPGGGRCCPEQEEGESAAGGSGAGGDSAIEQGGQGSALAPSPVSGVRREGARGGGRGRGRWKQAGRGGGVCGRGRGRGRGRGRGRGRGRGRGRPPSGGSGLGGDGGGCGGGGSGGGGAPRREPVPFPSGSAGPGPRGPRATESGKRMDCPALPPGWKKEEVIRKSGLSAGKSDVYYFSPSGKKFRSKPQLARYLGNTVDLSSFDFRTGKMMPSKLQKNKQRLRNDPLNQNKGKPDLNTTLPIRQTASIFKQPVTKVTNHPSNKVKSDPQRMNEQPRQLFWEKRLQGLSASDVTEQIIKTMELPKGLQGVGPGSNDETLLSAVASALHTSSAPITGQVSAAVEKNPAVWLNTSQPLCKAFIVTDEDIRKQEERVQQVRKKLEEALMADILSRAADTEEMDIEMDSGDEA
rCAG RNA binder = r(CAG) repeat RNA binding; actives 1.3% (n = 370,000); inhibition, % at 3 µM; TO-PRO-1 dye displacement fluorescence;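 active means inhibition above the plate cutoff, the mean of all test compounds on that plate plus 3 SD, cut at about 35% in these data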;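 further: higher means more dye released from RNA so lower well fluorescence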
ABHD5 PLIN5 PPI = blocks binding of human ABHD5 to perilipin-5. Q00G26+Q8WTS1. Split G. princeps luciferase complementation, luminescence, 4 h. inhibition, % at 4 µM. actives 0.78% (n = 360,000). AID 602281;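 active means inhibition above the mean inhibition across every tested compound plus 3 SD, cut at about 22% in these data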
PRMT1 confirm = confirmation of human PRMT1 inhibitors; shares compounds with PRMT1 FP inh; inhibition, % at 2.79 µM; actives 42% (n = 3,300); recombinant His-PRMT1, activity-based probe fluorescence polarization;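 active means mean inhibition across replicates above the hit cutoff derived for the earlier primary screen, cut at about 22% in these data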
Of the large screens only hits and unclear results are named; the others gave an inactive call (follow-up assays come after a bar, where shown).

O=C(CSc1nc2ccccc2s1)Nc1cc(C(=O)O)cc(C(=O)O)c1	PRMT1 FP inh 42.5 | PRMT1 confirm 57.9
O=C(CSc1nnc(-c2cccnc2)n1Cc1ccco1)N1c2ccccc2Sc2ccccc21	PRMT1 FP inh 40.5 | PRMT1 confirm inactive
O=C(O)CCSCC(=O)c1ccc2c(c1)OCCO2	PRMT1 FP inh 32 | PRMT1 confirm inactive
CCS(=O)(=O)Nc1ccc2c(c1)C(=O)N(C)[C@@H]1CC[C@H](CC(=O)N[C@@H]3CCN(Cc4ccccc4)C3)O[C@H]1CO2	none (no result: ABHD5 PLIN5 PPI)
FC(F)(F)c1ccccc1C(C#Cc1ccccc1)NCc1ccc2c(c1)OCO2 (centres undefined)	none (no result: ABHD5 PLIN5 PPI)
Cc1ccc(-c2cc(C(=O)Nc3ccccc3C)c3ccccc3n2)o1	PRMT1 FP inh 43.6 | PRMT1 confirm inactive
Cc1ccc(S(=O)(=O)N2[C@@H](c3cccc(Cl)c3)C(C(=O)O)=CC[C@H]2c2cccc(C)c2)cc1	none
CCC(C)NC(=O)C1CCCN(S(=O)(=O)c2ccc3c(c2)CC(C)N3C(C)=O)C1 (centres undefined)	PRMT1 FP inh 26 | PRMT1 confirm inactive
CCOCCCNC(=O)c1cc2c(s1)-c1ccccc1SC2	PRMT1 FP inh 40.2 | PRMT1 confirm inactive
Cc1ccc(NC(=O)c2ccc(Cl)c(N3C(=O)C=CC3=O)c2)cc1	PRMT1 FP inh 91.6, ABHD5 PLIN5 PPI 38.9 | PRMT1 confirm 88.8
Cc1ccc(CN(Cc2ccccc2)C(=S)NCC(=O)NCc2cccnc2)o1	PRMT1 FP inh 33 | PRMT1 confirm inactive
NC(=O)C[n+]1cccc2ccccc21	PRMT1 FP inh 54.6 | PRMT1 confirm inactive
Nc1ccc(C(=O)Nc2nc3ccccc3s2)cc1	none
CCOC(=O)[C@@]12CCCC3=C1N(CCC3)C(=O)[C@H]2CC(=O)NCc1cccs1	none (no result: ABHD5 PLIN5 PPI)
Cc1ccc(-c2cc(C(=O)N3CC(C)CC(C)C3)c3ccccc3n2)o1 (centres undefined)	PRMT1 FP inh 64.2 | PRMT1 confirm 29.2
N#Cc1ccc(N=c2ssnc2Cl)cc1	PRMT1 FP inh 91 | PRMT1 confirm 97
Cc1ccc(-c2cn3c(=S)[nH]nc3s2)cc1	PRMT1 FP inh 26.2 | PRMT1 confirm inactive
Cc1ccc(CN2CCCCC(NC(=O)Cc3cccs3)C2=O)cc1 (centres undefined)	none (no result: ABHD5 PLIN5 PPI)
N#CCC[C@@H]1CC[C@]2(CCCN(C(=O)c3ccco3)C2)O1	none (no result: ABHD5 PLIN5 PPI)
COCCNC(=S)c1ccc(Br)cc1	PRMT1 FP inh 36 | PRMT1 confirm inactive
COCCCNC(=O)C[C@H]1C[C@@]2(C(=O)OC)C(=C[C@H](C3CCCC3)O[C@@H]2C)N(Cc2ccccc2)C1=O	none (no result: ABHD5 PLIN5 PPI)
CC(=O)NC(c1ccco1)c1cc(Cl)c2ccccc2c1O (centres undefined)	none
Cc1cc(N2C(=O)C(O)=C(C(=O)c3ccco3)C2c2ccc([N+](=O)[O-])cc2)no1 (centres undefined)	none
COc1ccc(N2C(=O)CC(Sc3n[nH]c(-c4ccccc4)n3)C2=O)cc1 (centres undefined)	PRMT1 FP inh 30 | PRMT1 confirm 75
C[C@H](CO)N1C[C@H](C)[C@H](CN(C)C(=O)Nc2cccc3ccccc23)Oc2ncc(Br)cc2C1=O	none (no result: ABHD5 PLIN5 PPI)
CN(CC(=O)N1CCOCC1)C(=O)CSc1nc2ccccc2s1	PRMT1 FP inh 26.5 | PRMT1 confirm 33.6
CC(/C=C/c1ccco1)=N\NC(=O)c1cc(C)[nH]n1	none
COC(=O)c1ccc2nc(-c3ccco3)c(Cc3ccsc3)n2c1	PRMT1 FP inh 32.5 (no result: ABHD5 PLIN5 PPI) | PRMT1 confirm 37.4
CC(=O)Nc1c(-c2ccc(C)cc2)nc2ncccn12	none (no result: ABHD5 PLIN5 PPI)
CC1(C)Cc2c(c(-c3ccccc3)[nH]c(=O)c2C#N)CS1	none
O=C(O)c1cc(S(=O)(=O)Nc2ccccc2C(=O)O)ccc1O	none
COc1ccc(N2CSC3=C(C#N)C(c4cccc(OC)c4OC)CC(=O)N3C2)cc1 (centres undefined)	PRMT1 FP inh 41 | PRMT1 confirm 68
O=C(Nc1nc(=O)c2ccccc2s1)c1ccc(Cl)cc1	PRMT1 FP inh 32.4 | PRMT1 confirm inactive
N#CC1=C(N)Oc2cc(N)ccc2C1c1ccc(Cl)cc1 (centres undefined)	none
CN1CCN(C(=S)C(=O)Nc2ccc(Br)cc2)CC1	PRMT1 FP inh 72.3 | PRMT1 confirm 71.9
Nc1c(C(=O)Nc2ccccc2)sc2nc(-c3ccco3)ccc12	PRMT1 FP inh 52.0, rCAG RNA binder 34.6 | PRMT1 confirm 40.1
O=C(NCCNC(=O)c1ccco1)c1ccc(F)cc1	none
CN(CCCN1CCOCC1)C(=O)c1cc(COc2ccc(F)cc2F)on1	PRMT1 FP inh 29 | PRMT1 confirm inactive
O=C1Nc2ccccc2C(=O)C1(Cl)Cc1ccccc1 (centres undefined)	PRMT1 FP inh 93.0 | PRMT1 confirm 87.3
O=C(CN1CCCc2ccccc21)NCc1ccc(Cl)cc1	none (no result: ABHD5 PLIN5 PPI)
O=C(NC(=S)Nc1cccc(S(=O)(=O)NC2=NCCC2)c1)c1cc(-c2ccco2)nc2ccccc12	PRMT1 FP inh 31.9 | PRMT1 confirm inactive
CC1(C)CC(=O)C=C(c2ccccc2-c2ccc3c(c2)OCO3)C1=O	none (no result: ABHD5 PLIN5 PPI)
O=C1C2C3C=CC(C3=C3CCCCC3)C2C(=O)N1Cc1ccccc1 (centres undefined)	PRMT1 FP inh 36.2 | PRMT1 confirm inactive
COc1cccc(C2=CC(=O)CC(c3ccco3)C2)c1 (centres undefined)	PRMT1 FP inh 31 | PRMT1 confirm inactive
Cc1cccc(Cn2cc(COC(=O)Nc3ccc(F)cc3)nn2)c1	none (no result: ABHD5 PLIN5 PPI)
CC(C)C[C@H]1CNC(=S)N1CC1CCCN1C[C@H](CC(C)C)N1C[C@H](Cc2ccccc2)N(CC2CCCCCC2)C1=S (some centres undefined)	PRMT1 FP inh 31 | PRMT1 confirm inactive
COc1cccc2sc(NN)nc12	none
CCO[C@H]1OC(C(=O)N2CCN(Cc3ccc4c(c3)OCO4)CC2)=C[C@@H](c2csc3ccccc23)[C@@H]1CCCO	PRMT1 FP inh 96.5 | PRMT1 confirm inactive
COc1ccc(NC(=O)CSc2nnc(COc3ccccc3)n2Cc2ccco2)cc1OC	none
N#CC1=C2SCN(Cc3ccco3)CN2C(=O)CC1c1ccc(Cl)cc1 (centres undefined)	PRMT1 FP inh 32.4 | PRMT1 confirm inactive
Cc1ccc(N2C(=O)CC(Sc3nc4ccccc4o3)C2=O)cc1Cl (centres undefined)	PRMT1 FP inh 50 | PRMT1 confirm 37
Cc1cc(C)cc(Nc2ccc(C(=O)O)cc2N)c1	none
